Rab7 wt GTP bind: dog Rab7 wildtype GTP binding, inhibitors and activators. GST-Rab7 beads, fluorescent GTP binding, flow cytometry; actives lie on both sides; untreated = 100%, excess cold GTP = 0%. GTP binding activity (percent of control), % at 10 µM. 190,000 compounds, 0.055% hits. AID 758;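 active = fluorescent GTP binding to Rab7 beads changed by at least 20 points from the 100% baseline, either direction, mostly lower; inconclusive = compound itself probably fluorescent, or too few beads counted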;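 also: median green fluorescence of bound Bodipy-FL-GTP per Rab7 bead population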
Rab2A wt mod: changes GTP binding to wildtype dog Rab2A, up or down; P61105; GST-Rab2 wt beads, Bodipy-GTP binding, flow cytometry; GTP binding activity, % at 10 µM; 190,000 compounds, 0.19% hits; AID 760;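 active = GTP binding activity at least 20 points away from 100%, either lowered or raised; inconclusive = signal likely due to the compound's own green fluorescence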;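 also: 0% = beads with excess unlabeled GTP and 100% = no-compound control corrected for plate trend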
Cdc42 wt GTP: human Cdc42 wildtype GTP binding change, either direction. GST-Cdc42 beads, Bodipy-GTP binding, flow cytometry; actives lie on both sides. AID 761. P60953. percent activity (GTP binding), % at 10 µM. 190,000 compounds, 0.2% hits;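 active = percent activity GTP binding at least 20 points away from the 100% baseline, either down as inhibitor or up as activator; inconclusive = compound flagged as likely green fluorescent from well-wide comparison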;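 also: median bead fluorescence of bound Bodipy-FL-GTP at 100 nM; 0% = excess unlabeled GTP control and 100% = no compound control; below 100% means less GTP binding so inhibitor and above means activator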
Target sequence (P60953 whole entry, looked up): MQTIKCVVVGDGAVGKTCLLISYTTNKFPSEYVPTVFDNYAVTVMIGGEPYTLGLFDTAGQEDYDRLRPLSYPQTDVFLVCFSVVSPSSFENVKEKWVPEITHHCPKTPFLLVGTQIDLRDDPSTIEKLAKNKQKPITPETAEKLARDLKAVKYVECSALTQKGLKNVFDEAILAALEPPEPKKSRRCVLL
HRas wt GTP bind: modulators of GTP binding to human HRas wildtype. GST-Ras wt beads, Bodipy-FL-GTP binding, flow cytometry; actives lie on both sides. GTP binding activity, % at 10 µM. 190,000 compounds, 0.14% hits;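 active = GTP binding activity at least 20% away from the 100% baseline, either lowered as inhibitor or raised as activator; inconclusive = flagged as likely green fluorescent, judged across all proteins in the well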;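 also: 0% = unlabeled GTP competition control and 100% = no-compound control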
Target sequence (P01112 whole entry, looked up): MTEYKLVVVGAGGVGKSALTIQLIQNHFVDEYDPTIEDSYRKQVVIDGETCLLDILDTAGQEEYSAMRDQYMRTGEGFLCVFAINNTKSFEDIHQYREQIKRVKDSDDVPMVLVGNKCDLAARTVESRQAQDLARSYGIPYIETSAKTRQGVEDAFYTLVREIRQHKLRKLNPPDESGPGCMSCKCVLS
Rac1 mut GTP: modulators of GTP binding to human Rac1 activated mutant. 190,000 compounds, 0.11% hits. percent activity (GTP binding), % at 10 µM. P63000. GST-Rac1 activated beads, fluorescent GTP binding, flow cytometry; actives lie on both sides; 100% means binding = to untreated wells;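 active = GTP binding at least 20 percentage points away from the 100% baseline, in either direction, so actives lie on both sides; inconclusive = Compound likely fluorescent itself, or too few beads counted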
Rac1 wt GTP bind: alters GTP binding to wildtype human Rac1. P63000. GST-Rac1 beads, fluorescent GTP binding, flow cytometry; actives lie on both sides; 0 = cold GTP competed, 100 = untreated. GTP binding activity (% of control), % at 10 µM. 190,000 compounds, 0.27% hits. AID 757;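 active = GTP binding activity at least 20 points away from the 100% control level, either lower or higher; inconclusive = compound flagged as likely green fluorescent, judged across all proteins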
* marks the source's active call; other numbers are inactive results; [ ] = remark or other dose. A selection: hits, their analogues and other compounds. The true share with any hit is near 0.4%.

Screening Cc1ccc(/C=C(\CCC(=O)O)c2nc3ccccc3s2)cc1[N+](=O)[O-] returned Rab7 wt GTP bind 87, Rab2A wt mod 79*, Cdc42 wt GTP 83, HRas wt GTP bind 86, Rac1 mut GTP 78* and Rac1 wt GTP bind 83.
For CC(=O)c1ccc2c(c1)CC(C)C(=O)N2C (configuration not stated) the results were Rab7 wt GTP bind 99, Rab2A wt mod 98, Cdc42 wt GTP 96, HRas wt GTP bind 101, Rac1 mut GTP 100 and Rac1 wt GTP bind 104.
For COc1ccc(C)cc1NC(=O)c1cc2c(CO)cnc(C)c2oc1=N the results were Rab7 wt GTP bind 100, Rab2A wt mod 98, Cdc42 wt GTP 95, HRas wt GTP bind 98, Rac1 mut GTP 95 and Rac1 wt GTP bind 100.
For O=C(CCN1CCCCC1)c1ccc2c(c1)OCCO2 the results were Rab7 wt GTP bind 103, Rab2A wt mod 103, Cdc42 wt GTP 105, HRas wt GTP bind 103, Rac1 mut GTP 102 and Rac1 wt GTP bind 108.
Nc1cnn(Cc2ccccc2F)c1 was read as Rab7 wt GTP bind 108, Rab2A wt mod 105, Cdc42 wt GTP 105, HRas wt GTP bind 104, Rac1 mut GTP 100 and Rac1 wt GTP bind 107.
For CCOc1ccc2c(c1)c(N=Nc1cccc(C(=O)O)c1)c(O)n2C the results were Rab7 wt GTP bind 98, Rab2A wt mod 95, Cdc42 wt GTP 99, HRas wt GTP bind 96, Rac1 mut GTP 95 and Rac1 wt GTP bind 93.
`CN(/N=C/c1ccc(Br)o1)C1=NS(=O)(=O)c2ccccc21` gave Rab7 wt GTP bind 91, Rab2A wt mod 82, Cdc42 wt GTP 83, HRas wt GTP bind 86, Rac1 mut GTP 89 and Rac1 wt GTP bind 77*.
Screening COc1ccc(-c2cc(C(F)(F)F)n3nc(C(=O)O)cc3n2)cc1OC returned Rab7 wt GTP bind 84, Rab2A wt mod 80, Cdc42 wt GTP 81, HRas wt GTP bind 86, Rac1 mut GTP 85 and Rac1 wt GTP bind 77*.
CCOC(=O)c1cc(C(=O)OCC)c(=O)[nH]c1N1CCCC1 was read as Rab7 wt GTP bind 24*, Rab2A wt mod 54*, Cdc42 wt GTP 56*, HRas wt GTP bind 57*, Rac1 mut GTP 50* and Rac1 wt GTP bind 51*.
O=C(NCCc1ccc2c(c1)OCCO2)c1ccc(F)cc1 was read as Rab7 wt GTP bind 100, Rab2A wt mod 100, Cdc42 wt GTP 104, HRas wt GTP bind 100, Rac1 mut GTP 101 and Rac1 wt GTP bind 106.
`Cc1nnc2ccc(-c3ccc(NC(=O)c4ccco4)cc3)nn12` gave Rab7 wt GTP bind 87, Rab2A wt mod 84, Cdc42 wt GTP 86, HRas wt GTP bind 85, Rac1 mut GTP 88 and Rac1 wt GTP bind 75*.
`CCOC(=O)C1=C(N)OC2=C(C(=O)CCC2)C1c1ccco1` (configuration not stated) gave Rab7 wt GTP bind 98, Rab2A wt mod 101, Cdc42 wt GTP 94, HRas wt GTP bind 97, Rac1 mut GTP 92 and Rac1 wt GTP bind 94.
For O=C(O)CCCN1C(=O)/C(=C\c2ccco2)SC1=S the results were Rab7 wt GTP bind 100, Rab2A wt mod 97, Cdc42 wt GTP 94, HRas wt GTP bind 96, Rac1 mut GTP 93 and Rac1 wt GTP bind 95.
CCN1/C(=C/C=C/C=C/c2sc3ccccc3[n+]2CC)Sc2ccccc21 was read as Rab2A wt mod 57*, Cdc42 wt GTP 63*, HRas wt GTP bind 51*, Rac1 mut GTP inconclusive and Rac1 wt GTP bind 89.
`OC(c1cccc(OCc2ccccc2)c1)c1nnc(-c2ccccc2)o1` (configuration not stated) gave Rab7 wt GTP bind 98, Rab2A wt mod 97, Cdc42 wt GTP 100, HRas wt GTP bind 97, Rac1 mut GTP 95 and Rac1 wt GTP bind 103.
Screening O=C(C#Cc1cccc([N+](=O)[O-])c1)c1ccccc1 returned Rab7 wt GTP bind 92, Rab2A wt mod 87, Cdc42 wt GTP 78*, HRas wt GTP bind 85, Rac1 mut GTP 78* and Rac1 wt GTP bind 89.
`Cc1ccc2nc3ccc(N4CCCC4)nn3c(=O)c2c1` gave Rab7 wt GTP bind 103, Rab2A wt mod 106, Cdc42 wt GTP 107, HRas wt GTP bind 104, Rac1 mut GTP 100 and Rac1 wt GTP bind 106.
Screening Cc1sc2ncnc(Sc3ccccc3C(=O)O)c2c1C returned Rab7 wt GTP bind 122*[activator], Rab2A wt mod 134*[activator], Cdc42 wt GTP 137*[activator], HRas wt GTP bind 124*[activator], Rac1 mut GTP 132*[activator] and Rac1 wt GTP bind 145*[activator].
Screening N#CCCN(/N=C/c1cccnc1)C1=NS(=O)(=O)c2ccccc21 returned Rab7 wt GTP bind 96, Rab2A wt mod 87, Cdc42 wt GTP 89, HRas wt GTP bind 87, Rac1 mut GTP 95 and Rac1 wt GTP bind 85.
For Brc1cccc(CNc2nc3ccccc3n2CCN2CCOCC2)c1 the results were Rab7 wt GTP bind 93, Rab2A wt mod 95, Cdc42 wt GTP 95, HRas wt GTP bind 96, Rac1 mut GTP 96 and Rac1 wt GTP bind 92.
O=C(CCN1CCCC1Cc1ccccc1)c1ccc2c(c1)OCCO2 (configuration not stated) was read as Rab7 wt GTP bind 90, Rab2A wt mod 84, Cdc42 wt GTP 76*, HRas wt GTP bind 85, Rac1 mut GTP 83 and Rac1 wt GTP bind 84.
`O=C(CN1CCN(C(=O)c2cccc(F)c2)CC1)NC1CCCCC1` gave Rab7 wt GTP bind 96, Rab2A wt mod 94, Cdc42 wt GTP 97, HRas wt GTP bind 97, Rac1 mut GTP 95 and Rac1 wt GTP bind 95.
`O=C(COC(=O)C1CCN(/C=C/C(=O)C(F)(F)F)CC1)Nc1cccc(F)c1` gave Rab7 wt GTP bind 102, Rab2A wt mod 99, Cdc42 wt GTP 102, HRas wt GTP bind 99, Rac1 mut GTP 98 and Rac1 wt GTP bind 101.
Screening O=C(C#Cc1ccccc1)c1cccc([N+](=O)[O-])c1 returned Rab7 wt GTP bind 91, Rab2A wt mod 83, Cdc42 wt GTP 74*, HRas wt GTP bind 87, Rac1 mut GTP 71* and Rac1 wt GTP bind 84.
For COc1ccc(C2=C(C=Nc3c(C)n(C)n(-c4ccccc4)c3=O)C(c3ccccc3C)c3ccccc3O2)cc1OC (configuration not stated) the results were Rab7 wt GTP bind 94, Rab2A wt mod 93, Cdc42 wt GTP 95, HRas wt GTP bind 96, Rac1 mut GTP 92 and Rac1 wt GTP bind 91.

High-throughput results: PubChem, NMMLSC
